Calls of active or inactive are those of the source. Rule for the calls: active = hit-call score of the fitted dose curve at least 0.9, where 1 is the maximum; inactive = score below 0.9.
Columns and labels:
[1] = ATG_GRE_CIS: Attagene CIS-FACTORIAL HepG2 Assay for human Glucocorticoid Response Elements (GRE) (AID 2282947); conditions: HepG2 GRE cis-reporter, Attagene multiplex mRNA; actives raise or lower the signal
In short: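 Fluorescence intensity of reporter-specific cDNA fragments, separated by capillary electrophoresis, provides the signal. Constructs carry cis-regulating promoters in transiently transfected HepG2 liver cells; 24 h incubation; fitting is bidirectional against DMSO.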

[2] = ATG_ISRE_CIS: Attagene CIS-FACTORIAL HepG2 Assay for human Interferon Regulatory Factor 1 (IRF1) binding to an Interferon-Stimulated Response Element (ISRE) (AID 2282948); conditions: HepG2 ISRE cis-reporter (Attagene), mRNA transcription readout; actives raise or lower the signal
In short: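 Multiplexed mRNA reporter readout in human liver HepG2 cells: cis-element-driven reporters transfected, compound added for 24 h, transcripts amplified, fluorescently labelled and sized by capillary electrophoresis; curve fitting bidirectional against DMSO.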

[3] = ATG_M_32_CIS: Attagene CIS-FACTORIAL HepG2 Assay for M32 Transcription Factor (Internal Marker) (AID 2282949); conditions: HepG2 Attagene cis-factorial M32 reporter, mRNA; actives raise or lower the signal;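 note: background control marker of the multiplexed CIS panel rather than a real target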
In short: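 HepG2 human liver cells transiently transfected with cis-promoter-driven multiple reporter transcription units, dosed 24 h. Reporter mRNA quantified by RT-PCR, FAM-labelled primer extension, HpaI digest and capillary electrophoresis; bidirectional fit versus DMSO baseline.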

[4] = ATG_M_06_CIS: Attagene CIS-FACTORIAL HepG2 Assay for M06 Transcription Factor (Internal Marker) (AID 2282950); conditions: HepG2 Attagene CIS-FACTORIAL M06 internal marker reporter; actives raise or lower the signal
In short: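 Read-out is fluorescence of labelled reporter cDNA fragments resolved by capillary electrophoresis after RT-PCR. Cells: HepG2 carrying transfected cis-promoter reporter units, treated 24 h. Gain or loss of signal fitted relative to DMSO.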

[5] = target: Hypoxia-inducible factor 1-alpha (Homo sapiens) (UniProt Q16665); test: ATG_HIF1a_CIS: Attagene CIS-FACTORIAL HepG2 Assay for human Hypoxia Inducible Factor 1 (HIF1A) (AID 2282951); conditions: HepG2 Attagene cis-factorial HIF1a reporter transcription; actives raise or lower the signal
Chain of Hypoxia-inducible factor 1-alpha (Homo sapiens) (Q16665 whole entry, looked up): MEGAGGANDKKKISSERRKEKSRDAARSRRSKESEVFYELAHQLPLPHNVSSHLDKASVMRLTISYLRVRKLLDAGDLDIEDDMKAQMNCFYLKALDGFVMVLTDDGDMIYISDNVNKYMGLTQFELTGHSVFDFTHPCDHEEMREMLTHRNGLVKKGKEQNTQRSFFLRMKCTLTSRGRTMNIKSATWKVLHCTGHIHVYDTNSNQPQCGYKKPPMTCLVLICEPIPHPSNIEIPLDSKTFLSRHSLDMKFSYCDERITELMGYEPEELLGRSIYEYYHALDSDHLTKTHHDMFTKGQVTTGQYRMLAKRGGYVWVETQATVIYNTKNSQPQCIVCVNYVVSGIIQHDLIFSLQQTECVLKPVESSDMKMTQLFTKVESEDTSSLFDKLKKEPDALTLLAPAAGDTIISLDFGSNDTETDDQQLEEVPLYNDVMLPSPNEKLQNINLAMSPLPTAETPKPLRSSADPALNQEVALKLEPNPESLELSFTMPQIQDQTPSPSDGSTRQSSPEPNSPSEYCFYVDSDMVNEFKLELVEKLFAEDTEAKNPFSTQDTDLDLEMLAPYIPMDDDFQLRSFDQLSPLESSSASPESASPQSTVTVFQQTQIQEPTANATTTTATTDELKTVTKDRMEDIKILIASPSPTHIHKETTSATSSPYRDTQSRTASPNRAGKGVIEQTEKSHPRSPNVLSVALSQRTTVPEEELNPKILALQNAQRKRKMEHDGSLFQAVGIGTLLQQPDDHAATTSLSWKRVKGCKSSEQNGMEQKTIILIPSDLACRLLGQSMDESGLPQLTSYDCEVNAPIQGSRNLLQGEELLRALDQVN
In short: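 HepG2, transient cis-reporter library, 24 h dosing. RNA → RT (oligo dT) → PCR → 6-FAM primer extension → HpaI → CE. Bidirectional curve fit vs DMSO.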

[6] = target: Heat shock factor protein 1 (Homo sapiens) (UniProt Q00613); test: ATG_HSE_CIS: Attagene CIS-FACTORIAL HepG2 Assay for human Heat Shock Transcription Factor 1 (HSE) (AID 2282953); conditions: HepG2 HSE cis-reporter, Attagene RNA transcription; actives raise or lower the signal
Chain of Heat shock factor protein 1 (Homo sapiens) (Q00613 whole entry, looked up): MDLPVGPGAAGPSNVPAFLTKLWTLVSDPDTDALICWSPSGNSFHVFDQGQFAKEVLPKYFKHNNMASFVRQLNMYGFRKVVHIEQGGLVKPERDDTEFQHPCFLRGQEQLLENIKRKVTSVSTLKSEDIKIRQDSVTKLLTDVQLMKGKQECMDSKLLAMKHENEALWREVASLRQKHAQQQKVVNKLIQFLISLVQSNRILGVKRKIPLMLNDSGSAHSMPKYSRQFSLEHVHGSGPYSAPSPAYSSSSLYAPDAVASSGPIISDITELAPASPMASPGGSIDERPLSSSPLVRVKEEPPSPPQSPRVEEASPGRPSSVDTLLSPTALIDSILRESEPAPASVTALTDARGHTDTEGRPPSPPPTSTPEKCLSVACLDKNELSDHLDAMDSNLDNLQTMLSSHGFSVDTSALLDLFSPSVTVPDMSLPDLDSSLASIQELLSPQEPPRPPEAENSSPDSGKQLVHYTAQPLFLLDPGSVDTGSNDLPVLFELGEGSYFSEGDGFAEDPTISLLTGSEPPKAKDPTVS
In short: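 HepG2, transient MRTU transfection, cis-promoter reporters (endogenous TF activity). 24 h compound. RNA → oligo(dT) RT → PCR → 6-FAM primer extension → HpaI cut → CE. Bidirectional fit vs DMSO.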

[7] = ATG_MRE_CIS: Attagene CIS-FACTORIAL HepG2 Assay for human Metal Responsive Element (MRE) (AID 2282954); conditions: HepG2 MRE cis-reporter transcription, Attagene multiplex; actives raise or lower the signal
In short: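 Measured here is mRNA induction from an MRE cis-element reporter in HepG2 after 24 h, quantified by fluorescence of labelled RT-PCR products on capillary electrophoresis; gain- and loss-of-signal fits use DMSO as baseline.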

[8] = target: Paired box protein Pax-6 (Homo sapiens) (UniProt P26367); test: ATG_Pax6_CIS: Attagene CIS-FACTORIAL HepG2 Assay for human Paired Box 6 (PAX6) (AID 2282956); conditions: HepG2 CIS-FACTORIAL PAX6 reporter transcription, RNA readout; actives raise or lower the signal
Chain of Paired box protein Pax-6 (Homo sapiens) (P26367 whole entry, looked up): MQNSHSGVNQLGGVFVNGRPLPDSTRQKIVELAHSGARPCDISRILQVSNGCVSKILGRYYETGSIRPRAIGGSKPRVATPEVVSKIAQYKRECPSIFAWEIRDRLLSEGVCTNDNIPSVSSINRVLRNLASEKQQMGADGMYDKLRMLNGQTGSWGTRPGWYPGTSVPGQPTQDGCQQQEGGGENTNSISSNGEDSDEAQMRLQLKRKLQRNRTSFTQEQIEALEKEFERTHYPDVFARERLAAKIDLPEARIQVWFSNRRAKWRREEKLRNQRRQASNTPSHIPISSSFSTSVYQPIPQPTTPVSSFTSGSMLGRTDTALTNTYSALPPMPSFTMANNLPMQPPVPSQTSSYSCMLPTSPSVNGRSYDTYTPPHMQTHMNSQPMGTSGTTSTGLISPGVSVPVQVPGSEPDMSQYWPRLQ
In short: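 Fluorescent RT-PCR products separated by capillary electrophoresis report PAX6-linked promoter mRNA in HepG2 cells 24 h post-dose. Curves fitted bidirectionally, DMSO as negative control.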

[9] = ATG_PXRE_CIS: Attagene CIS-FACTORIAL HepG2 Assay for human Pregnane X Receptor Element (PXRE) (AID 2282957); conditions: HepG2 Attagene CIS-FACTORIAL PXRE reporter, mRNA; actives raise or lower the signal
In short: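 Using HepG2 transfected with multiple reporter transcription units, endogenous factor-driven transcription was scored as reporter mRNA after 24 h exposure.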

[10] = ATG_PPRE_CIS: Attagene CIS-FACTORIAL HepG2 Assay for human Peroxisome Proliferator-activated Response Element (PPRE) (AID 2282958); conditions: HepG2 PPRE cis-element reporter, Attagene transcription factor profiling; actives raise or lower the signal
In short: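 Transcript-level reporter induction in transfected HepG2 cells after 24 h chemical exposure, quantified by fluorescence from RT-PCR products separated by capillary electrophoresis.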

[11] = ATG_RORE_CIS: Attagene CIS-FACTORIAL HepG2 Assay for human RAR-related Orphan Receptor Element (RORE) (AID 2282959); conditions: HepG2 Attagene cis-factorial RORE reporter, mRNA; actives raise or lower the signal
In short: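 Multiplexed reporter assay measuring mRNA induction from a cis promoter element in transiently transfected HepG2 cells after 24 h treatment. Detection via RT-PCR and capillary electrophoresis fluorescence; DMSO serves as baseline.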

[12] = ATG_Sox_CIS: Attagene CIS-FACTORIAL HepG2 Assay for human SRY-box transcription factor (SOX) (AID 2282960); conditions: HepG2 Attagene cis-factorial SOX reporter, mRNA; actives raise or lower the signal
In short: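 Cells were transfected with reporter constructs under cis-regulatory promoters, then exposed to chemicals for 24 h. Reporter transcripts were quantified by fluorescence after RT-PCR and capillary electrophoresis; activity was fitted in both directions against DMSO.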

[13] = target: Transcription factor Sp1 (Homo sapiens) (UniProt P08047); test: ATG_Sp1_CIS: Attagene CIS-FACTORIAL HepG2 Assay for human Specificity Protein 1 (Sp1) (AID 2282961); conditions: HepG2 Sp1 cis-reporter transcription, actives raise or lower the signal
Chain of Transcription factor Sp1 (Homo sapiens) (P08047 whole entry, looked up): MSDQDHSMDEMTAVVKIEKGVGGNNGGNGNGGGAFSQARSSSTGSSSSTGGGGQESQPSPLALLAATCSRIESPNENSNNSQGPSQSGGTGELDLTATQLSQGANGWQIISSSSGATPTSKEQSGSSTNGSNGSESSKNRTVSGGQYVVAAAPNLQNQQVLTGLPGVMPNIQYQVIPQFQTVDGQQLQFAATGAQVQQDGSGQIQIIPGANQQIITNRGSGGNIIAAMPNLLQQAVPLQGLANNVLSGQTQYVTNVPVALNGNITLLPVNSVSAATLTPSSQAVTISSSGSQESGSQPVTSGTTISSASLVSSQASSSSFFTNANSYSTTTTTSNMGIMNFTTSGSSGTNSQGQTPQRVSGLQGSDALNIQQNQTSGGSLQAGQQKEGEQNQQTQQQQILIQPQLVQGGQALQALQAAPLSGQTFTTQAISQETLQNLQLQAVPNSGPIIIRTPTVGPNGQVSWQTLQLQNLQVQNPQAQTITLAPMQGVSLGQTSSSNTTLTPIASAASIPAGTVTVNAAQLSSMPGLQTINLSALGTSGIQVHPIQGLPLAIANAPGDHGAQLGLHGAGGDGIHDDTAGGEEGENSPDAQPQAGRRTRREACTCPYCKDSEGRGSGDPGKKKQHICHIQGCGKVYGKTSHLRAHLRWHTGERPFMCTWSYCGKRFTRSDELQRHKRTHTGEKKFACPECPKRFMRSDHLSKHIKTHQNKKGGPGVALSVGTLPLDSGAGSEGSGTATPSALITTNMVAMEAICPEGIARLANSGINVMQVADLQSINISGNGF
In short: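 Measures mRNA induction of an Sp1-linked reporter in HepG2 cells 24 h post-dosing. Multiplexed reporters read by RT-PCR and capillary electrophoresis; DMSO serves as negative control and baseline.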

[14] = ATG_SREBP_CIS: Attagene CIS-FACTORIAL HepG2 Assay for human Sterol Regulatory Element Binding (SREBP) (AID 2282962); conditions: HepG2 Attagene cis-factorial SREBP reporter, mRNA; actives raise or lower the signal
In short: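 Endogenous factor activity is measured in HepG2 through multiplexed reporter units under cis-element control. Following a 24 h incubation, reporter transcripts are reverse-transcribed, PCR-amplified and sized by capillary electrophoresis; activity is fitted in both directions relative to DMSO.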

[15] = target: Signal transducer and activator of transcription 3 (Homo sapiens) (UniProt P40763); test: ATG_STAT3_CIS: Attagene CIS-FACTORIAL HepG2 Assay for human Signal Transducer and Activator of Transcription 3 (STAT3) (AID 2282963); conditions: HepG2, Attagene cis-factorial STAT3 reporter transcription; actives raise or lower the signal
Chain of Signal transducer and activator of transcription 3 (Homo sapiens) (P40763 whole entry, looked up, the tested form may be a part): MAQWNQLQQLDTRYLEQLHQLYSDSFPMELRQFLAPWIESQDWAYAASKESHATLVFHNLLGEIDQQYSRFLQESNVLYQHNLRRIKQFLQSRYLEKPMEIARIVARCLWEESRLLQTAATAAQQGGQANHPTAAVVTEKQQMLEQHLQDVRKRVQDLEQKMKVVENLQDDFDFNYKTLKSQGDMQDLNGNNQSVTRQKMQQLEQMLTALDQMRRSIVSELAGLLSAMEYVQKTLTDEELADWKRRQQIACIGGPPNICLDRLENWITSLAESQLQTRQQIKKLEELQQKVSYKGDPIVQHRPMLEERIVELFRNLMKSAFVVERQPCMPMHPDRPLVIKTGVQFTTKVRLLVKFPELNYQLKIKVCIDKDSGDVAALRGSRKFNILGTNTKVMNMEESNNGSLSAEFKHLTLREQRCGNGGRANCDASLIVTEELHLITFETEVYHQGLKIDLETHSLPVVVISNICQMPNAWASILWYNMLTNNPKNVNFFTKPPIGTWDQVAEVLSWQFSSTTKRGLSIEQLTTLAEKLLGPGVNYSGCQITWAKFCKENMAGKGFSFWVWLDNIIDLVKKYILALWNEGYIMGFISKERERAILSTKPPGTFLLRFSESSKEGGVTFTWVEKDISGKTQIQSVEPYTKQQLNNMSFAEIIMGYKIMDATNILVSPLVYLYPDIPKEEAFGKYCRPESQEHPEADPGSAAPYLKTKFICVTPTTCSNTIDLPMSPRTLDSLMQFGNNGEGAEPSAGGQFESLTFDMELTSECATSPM
In short: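 Fluorescence intensity of 6-FAM-labelled reporter fragments, separated by capillary electrophoresis after RT-PCR, gave the signal. Cells were HepG2 transfected with cis-element reporter units and treated 24 h; fitting was bidirectional relative to DMSO.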

[16] = ATG_TA_CIS: Attagene CIS-FACTORIAL HepG2 Assay for human TA Basal Promoter (AID 2282964); conditions: HepG2 Attagene CIS-factorial TA basal promoter reporter; actives raise or lower the signal
In short: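 Read-out: fluorescent reporter-transcript fragments resolved by capillary electrophoresis after RT-PCR and HpaI digestion. Source: HepG2 cells carrying transiently transfected multi-reporter cis constructs, treated 24 h. Endpoint fitted bidirectionally relative to DMSO.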

[17] = ATG_TCF_b_cat_CIS: Attagene CIS-FACTORIAL HepG2 Assay for human T-Cell-Factor with beta-catenin (TCF/b-cat) (AID 2282965); conditions: HepG2 TCF/beta-catenin cis-reporter transcription, actives raise or lower the signal
In short: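 HepG2 cells transiently transfected with cis-promoter-driven multiplexed reporter units; reporter mRNA measured 24 h after dosing by RT-PCR, FAM labelling, HpaI digestion and capillary electrophoresis. Bidirectional fitting relative to DMSO baseline.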

[18] = target: Hepatocyte nuclear factor 6 (Homo sapiens) (UniProt Q9UBC0); test: ATG_HNF6_CIS: Attagene CIS-FACTORIAL HepG2 Assay for human Hepatocyte Nuclear Factor 6 (HNF6) (AID 2282952); conditions: HepG2 Attagene cis-factorial HNF6 reporter transcription; actives raise or lower the signal
Chain of Hepatocyte nuclear factor 6 (Homo sapiens) (Q9UBC0 whole entry, looked up, the tested form may be a part): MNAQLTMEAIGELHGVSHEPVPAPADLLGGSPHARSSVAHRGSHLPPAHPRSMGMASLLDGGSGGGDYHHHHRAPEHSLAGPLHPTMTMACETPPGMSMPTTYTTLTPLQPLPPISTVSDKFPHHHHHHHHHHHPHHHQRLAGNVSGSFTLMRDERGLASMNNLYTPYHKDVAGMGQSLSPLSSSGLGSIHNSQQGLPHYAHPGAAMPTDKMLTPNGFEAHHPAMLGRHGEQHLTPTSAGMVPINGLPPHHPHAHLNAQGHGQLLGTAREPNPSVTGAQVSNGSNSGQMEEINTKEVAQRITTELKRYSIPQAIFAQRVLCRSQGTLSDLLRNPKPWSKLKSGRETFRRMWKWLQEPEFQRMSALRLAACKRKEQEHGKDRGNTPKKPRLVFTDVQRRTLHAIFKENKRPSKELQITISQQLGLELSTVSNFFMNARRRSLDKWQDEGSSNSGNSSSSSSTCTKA
In short: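 Using cis-element reporters in HepG2 liver cells, the assay tracks endogenous factor-driven transcription 24 h post-dosing. Signal comes from 6-FAM-labelled, HpaI-digested RT-PCR fragments, with gain or loss scored against DMSO.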

[19] = ATG_PBREM_CIS: Attagene CIS-FACTORIAL HepG2 Assay for human Phenobarbital-responsive Enhancer Module (PBREM) (AID 2282955); conditions: HepG2 PBREM cis-reporter, Attagene multiplexed transcription; actives raise or lower the signal
In short: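 HepG2, transient MRTU transfection, 24 h dosing; RNA → oligo(dT) RT → PCR → 6-FAM extension → HpaI → CE. Bidirectional fit vs DMSO.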

Measured: AC50

O=C(O)c1cn(-c2ccc(F)cc2)c2cc(N3CCNCC3)c(F)cc2c1=O
inactive: [1] | [2] | [3] | [4] | [5] | [6] | [7] | [8] | [9] | [10] | [11] | [12] | [13] | [14] | [15] | [16] | [17]

CCO[Si](CCCS)(OCC)OCC
inactive: [1] | [2] | [3] | [4] | [6] | [7] | [8] | [10] | [11] | [12] | [13] | [14] | [15] | [16] | [17]
active: [5] 28.4 µM

CC(=O)C(=O)O
inactive: [2] | [3] | [4] | [18] | [6] | [7] | [19] | [8] | [9] | [10] | [11] | [12] | [13] | [14] | [15] | [16] | [17]
active: [5] 33.9 µM

C[C@]12CC[C@H]3[C@@H](CCC4=CC(=O)CC[C@@]43C)[C@@H]1CC[C@@H]2C(=O)CO
inactive: [1] | [4] | [18] | [10] | [11] | [12] | [13] | [14] | [15]
active: [2] 100 µM | [6] 60.1 µM | [7] 100 µM | [19] 3.31 µM | [8] 100 µM | [16] 61 µM | [17] 100 µM

Cc1ccccc1C=O
active: [9] 38.2 µM
inactive: [1] | [2] | [3] | [4] | [5] | [18] | [19] | [8] | [10] | [11] | [12] | [13] | [14] | [15] | [16] | [17]

CNCCCC12CCC(c3ccccc31)c1ccccc12
active: [2] 17.9 µM | [7] 16.6 µM | [8] 17.4 µM | [17] 18.5 µM
inactive: [1] | [3] | [4] | [18] | [19] | [9] | [10] | [12] | [13] | [14] | [15]

CN(C)c1ccc(O)c2c1C[C@H]1C[C@H]3[C@H](N(C)C)C(=O)C(C(N)=O)=C(O)[C@@]3(O)C(=O)C1=C2O
inactive: [1] | [2] | [4] | [5] | [18] | [6] | [7] | [19] | [8] | [9] | [11] | [12] | [13] | [14] | [15] | [16]

NC(N)=NC(=O)c1nc(Cl)c(N)nc1N
inactive: [1] | [4] | [18] | [6] | [7] | [19] | [8] | [9] | [11] | [12] | [13] | [14] | [15] | [16] | [17]
active: [2] 157 µM

O=C(O)c1cn(C2CC2)c2cc(N3CCNCC3)c(F)cc2c1=O
inactive: [1] | [2] | [3] | [4] | [6] | [7] | [8] | [9] | [10] | [11] | [13] | [14] | [15] | [16] | [17]

CCOC(=S)SSC(=S)OCC
inactive: [1] | [2] | [4] | [5] | [18] | [7] | [19] | [8] | [10] | [11] | [12] | [13] | [14] | [15] | [16] | [17]
active: [6] 157 µM

CC(c1cc2ccccc2s1)N(O)C(N)=O (configuration not stated)
inactive: [1] | [2] | [4] | [5] | [18] | [6] | [7] | [8] | [9] | [12] | [13] | [14] | [15] | [16] | [17]

CC(C)=CCCC(C)=CCCC(C)=CCO
active: [9] 4.26 µM | [14] 41.4 µM
inactive: [2] | [3] | [4] | [5] | [18] | [6] | [7] | [19] | [8] | [10] | [11] | [12] | [13] | [15] | [17]

C[C@H]1C[C@@H]2[C@H]([C@@H](O)C[C@@]3(C)[C@H]2CC[C@]3(O)C(=O)CO)[C@@]2(C)C=CC(=O)C=C12
inactive: [2] | [4] | [7] | [8] | [10] | [11] | [13] | [14] | [16] | [17]
active: [1] 0.151 µM | [9] 62.9 µM

From PubChem BioAssay (EPA / NIEHS)
